In all, about 48,000 compounds went through this assay and about 13,000 (27%) showed an effect of 50% or more. This is one part of the list.
system: Wolbachia pipientis; assay: Anti-Wolbachia Cell-Based Screen; format: functional; design: scale not given: in the data most compounds retested in dose-response had high values; settings: 5 µM

| SMILES | Percent Effect [%] |
| --- | --- |
| CCOc1cc(C(=O)N2CC=C(c3ccc(O)cc3)CC2)ccn1 | -12.82 |
| CC1CCc2nc(O)c(C(=O)NCCc3cccs3)cc2C1 (centres undefined) | -7.543 |
| O=C1NCCN(C(=O)c2cn3ccsc3n2)C1Cc1ccccc1 (centres undefined) | -8.073 |
| COc1ncc(NS(=O)(=O)c2cccc(C)c2)c(OC)n1 | 20.6 |
| CN(C)CCOCc1nnc2n1CCN(Cc1ccoc1)CC2.O=C(O)C(F)(F)F.O=C(O)C(F)(F)F | 88.27 |
| CS(=O)(=O)c1ccc(-c2nc(C(=O)N3CCCC3)n3ccccc23)cc1 | 91.51 |
| Cc1noc(C(C)C)c1C(=O)NCCCN1CCC(C)CC1 | 80.48 |
| Cl.O=C(OCC1CCCN1)c1cccc(NC(=O)c2ccco2)c1 (centres undefined) | -13.38 |
| O=C(N1CCOCC1)N1CCC(Nc2ccncn2)CC1 | 6.366 |
| CCc1nc(CC(=O)N2CCN(c3cnccn3)CC2)cs1 | 8.255 |
| CN(C)c1cnn(CC(=O)N2CCCCCC2)c(=O)c1 | 2.501 |
| CN(C)c1nc(N)nc(CN2CCCC2c2cccs2)n1 (centres undefined) | 99.23 |
| NC(=O)C1CCN(CCc2ccc(NC(=O)C3CCC3)cc2)CC1 | -0.7709 |
| F[C@@H]1CN(CC2CCCCC2)C[C@@H]1OCc1nc2ccccc2o1 | -16.46 |
| Cc1cc(S(=O)(=O)N2CCc3ccc(F)cc32)cc(C(=O)O)c1C | -1.898 |
| Cc1cc(=O)[nH]c(-c2cccc(CN3CCCN4CCCC4C3)c2)n1 (centres undefined) | -8.166 |
| COCCN(C)C[C@@H]1CCC[C@@H]2CN(Cc3ccc(OC)nc3)C[C@@H]21.O=C(O)C(F)(F)F.O=C(O)C(F)(F)F | 8.299 |
| Cc1ccc(OCCCNC(=O)NC(C)c2nncn2C)cc1 (centres undefined) | 6.672 |
| Cc1[nH]ncc1CCCNC(=O)Nc1ccc2c(c1)OC1(CCCC1)O2 | -12.99 |
| Cc1nc(CN(C)c2nc3c(cnn3C(C)(C)C)c(=O)[nH]2)cs1 | 2.09 |
| CC1CCCN1C1CCN(C(=O)c2cccc(F)c2)CC1 (centres undefined) | 1.778 |
| O=C(CCc1cc2n(n1)CCCN(C(=O)c1ccccn1)C2)NC1CC1 | 1.644 |
| CCCOCCN1CCc2[nH]c(-c3ccccc3)nc2C1 | -7.69 |
| Cc1cc(C)c2[nH]c(=O)c(CN3CCCC(O)(CO)C3)cc2c1 (centres undefined) | -6.012 |
| CCc1nsc(N2CCCN(C(=O)COc3ccccc3)CC2)n1 | 6.055 |

| SMILES | Percent Effect [%] |
| --- | --- |
| CCN(CCOc1ccc(F)cc1)C(=O)c1ccncc1Cl | 2.739 |
| COc1ccc(CNc2c(C)nn(C(C)C)c2C)cc1 | -4.166 |
| NC(=O)CSc1ccccc1NC(=O)CC1C=CCC1 (centres undefined) | 119.4 |
| O=C(NC1CCCC1)c1nc2c(o1)CN(C(=O)CCO)C2 | 3.342 |
| Cn1ccc(C(=O)N2CCC3(CCN3c3ncccn3)C2)n1.O=C(O)C(F)(F)F (centres undefined) | 111.1 |
| CCN(C)C(C(=O)Nc1ccc2c(c1)CCC(=O)N2)c1ccccc1 (centres undefined) | 0.8734 |
| COc1cc(CNCc2ccnc(N3CCOCC3)c2)cc(OC)c1 | 97.96 |
| CCNC(=O)N1CC[C@@H](CC(=O)O)[C@@H](CC2=NCCc3ccccc32)C1 | 7.982 |
| Cc1ccc(OCCCNC(=O)C2(C)CC(=O)N3C=CC=CC3=N2)cc1 (centres undefined) | 121.9 |
| Cc1[nH]ccc1C(=O)NCC1CC(=O)N(CCc2ccccc2)C1 (centres undefined) | 5.345 |
| COc1ccc2cc(CN(C)C(C)c3nc(C4CC4)no3)ccc2c1 (centres undefined) | 6.729 |
| COc1ccc(F)cc1CN1CCCC1Cn1nc(C)nc1C (centres undefined) | 149.5 |
| O=C1CC2(CCN(C(=O)C3CCCCC3)C2)Nc2ccccc2N1 (centres undefined) | 102.3 |
| CNC(=O)c1cnc(/C=C/c2cc(OC)c(O)c(OC)c2)s1 | -7.095 |
| N#Cc1cc(Cl)ccc1N1CCOC(C(N)=O)C1 (centres undefined) | -16.78 |
| Cn1nc(Cl)cc1C(=O)N1CCC(C(=O)c2nc3ccccc3s2)CC1 | 97.43 |
| Cc1nc(CN2CCC(N(C)Cc3nnc(C4CC4)n3C)C2)cs1 (centres undefined) | 109.7 |
| Cc1noc(C)c1CN1CCC2(CC1)CCN(C(=O)c1cscn1)C2.O=C(O)C(F)(F)F | -11.08 |
| Cn1ncc2c(N3CC(N4CCCCC4)C3)nc(C3CCCC3)nc21 | 6.638 |
| OCCN(Cc1cccnc1)c1ccc(Br)cn1 | -12.52 |
| C[S+]([O-])c1ccc(CNc2ccc(F)cc2OC(F)F)cc1 (centres undefined) | 0.9094 |
| Cc1cn2c(=O)c(-c3ccnc(N[C@@H]4CCOC4)n3)cnc2s1 | 101 |
| Cc1csc(NC(=O)c2cccnc2N2CCOCC2)n1 | -18.32 |
| CCc1nc2c(c(N3CCOCC3)n1)CCN(C(=O)c1ccon1)CC2 | 0.9669 |
| COc1ccc(-c2ccccc2CCN)c(OC)c1OC | -10.47 |

| SMILES | Percent Effect [%] |
| --- | --- |
| COCCNC(=O)NC(C)COc1ccc(F)cc1F (centres undefined) | 119.4 |
| c1cc(CNCC2Cn3nncc3CO2)cs1 (centres undefined) | 14.09 |
| COc1ccc(S(=O)(=O)N2CCOC(Cn3ccnc3)C2)cc1.Cc1ccc(S(=O)(=O)O)cc1 (centres undefined) | 106.9 |
| O=C(O)C(F)(F)F.O=C(c1ccco1)N1CCCC2(CN(Cc3ccc(F)cc3)CCO2)C1 (centres undefined) | -3.961 |
| CC(NC(=O)N1CCc2ccccc21)c1nncn1C (centres undefined) | -4.094 |
| Cc1ccc(C(=O)NC2CCN(C(=O)Nc3ccccn3)CC2)o1 | 4.828 |
| CC(C)(O)CCc1cccc(C(=O)NCC2CN(S(C)(=O)=O)CCO2)c1 (centres undefined) | -12.96 |
| CCOc1ccc(OC2CCCN(c3cnn(C)c3)C2=O)cc1 (centres undefined) | 7.424 |
| CCOCC(=O)NC(C#N)c1cnn(-c2ccccc2)c1 (centres undefined) | 0.4784 |
| CCc1nnc(C(C)N(C)Cc2c(C)nn(-c3ccccc3)c2C)o1 (centres undefined) | 1.844 |
| Cc1nn(C)c(C)c1CCNC(C)c1ccc(-n2ccnc2C)cc1 (centres undefined) | -1.532 |
| CSCCC(Nc1nc(C)cc(C)n1)C(=O)NC1CCCC1 (centres undefined) | 67.42 |
| CCOC(=O)[C@]12CCCN(Cc3nccs3)C[C@H]1CN(CCOC)C2.O=C(O)C(F)(F)F.O=C(O)C(F)(F)F | -1.05 |
| Cc1c2ncn(CC(=O)N(C)C)c(=O)c2nn1C | -2.054 |
| CC(C)(C)OC(=O)N1CC(=O)N(CCc2ccccc2)CC(O)C1 (centres undefined) | 114.6 |
| CCN(CCn1cccn1)Cc1nc(-c2ccccc2F)oc1C | 1.604 |
| N#Cc1ccccc1CN1CCCC(c2nccn2CC2CC2)C1 (centres undefined) | 7.864 |
| CCc1nc2c(c(NCc3nc(-c4cccnc4)no3)n1)CCNCC2 | -4.803 |
| O=C1c2ncccc2C(CCO)N1Cc1ccccc1 (centres undefined) | 101.3 |
| CN1C(=O)C2(CCN(C(=O)c3ccccc3)CC2)c2cccc(F)c21.Cl | 2.069 |
| CC(C)c1cc(C(=O)NCCn2nc3ccccn3c2=O)n[nH]1 | 7.227 |
| Cc1ccc(CS(=O)(=O)N2Cc3c(CN(C)C)nn(C)c3C2)cc1.O=C(O)C(F)(F)F | 96.76 |
| Cc1ccc(CN2CCc3c(CN4CCCC4)n[nH]c3C2)s1.O=C(O)C(F)(F)F.O=C(O)C(F)(F)F | -6.492 |
| Cc1cc(C)n(CCN2CCN(C(=O)c3ccc(Br)o3)CC2)n1 | 17.42 |

Reference: ChEMBL document CHEMBL3988442, “University of Dundee, Small-Polar-MMV Screening Library” (2021)
